Laboratory results as given in PubChem BioAssay AID463173 (ICCB-Longwood Screening Facility, Harvard Medical School, 2010).
Screen size: about 52,000 compounds; about 1,700 (3.3%) were called active. Many of the other results were omitted from the sample, so actives are more common in it than they were. Unmarked numbers belong to inactive results. Rule as the data show it: active = survival mostly below about 52% (no sharp cut-off); inactive = mostly above about 56%.

These compounds were tested on Wild type (assay: growth inhibition of S. aureus wild type versus tarO mutant, primary screen, teichoic acid synthesis inhibitors, RN4220, OD600 (AID 463173)). Details: S. aureus RN4220 wild type/DeltatarO growth, OD600, 18 h, hits give low values, screened at 18.75 µg/mL (by protocol).

| SMILES | survival |
| --- | --- |
| COc1cc(OC)c(NC(=O)c2cc3c(s2)-c2ccc(Cl)cc2SC3)cc1Cl | 96% |
| CC1=C(C(=O)Nc2cccc(Cl)c2C)C2(CCCCCC2)OC1=O | -2% (active) |
| Cc1oc2ncnc(N3CCOCC3)c2c1C(=O)NCc1ccc(Cl)cc1 | 73% |
| Cc1ccc(CNC(=O)C2(c3cccs3)CCOCC2)cc1 | 69% |
| Cc1cc(C)c2nc(NC(=O)c3ccc(S(=O)(=O)N4CCC(C)CC4)cc3)sc2c1 | 79% |
| CCc1ccccc1Nc1nn2c(=O)c3ccc(C(=O)NCc4ccc(C)cc4)cc3nc2s1 | 92% |
| CCS(=O)(=O)c1nnnn1-c1ccccc1 | 1% (active) |
| COc1cccc(NC(=O)CSc2nc3ccccc3nc2N2CCOCC2)c1 | 67% |
| CCCCN1CC(c2nc3ccccc3n2CCCCOc2ccc(C)c(C)c2)CC1=O (stereo not drawn) | 24% |
| COc1ccc2c(Sc3ccccc3)c(C(=O)NCc3cccc(OC)c3OC)[nH]c2c1 | 89% |
| Cc1ccc(-c2nn3c(-c4ccccc4)nnc3c3ccccc23)cc1 | 76% |
| Cc1ccc(-c2cnc(NCc3ccc(C(C)C)cc3)n2C)cc1 | -13% (active) |
| O=C(Nc1ccc2nn(-c3ccccc3)nc2c1)c1cc2ccccc2o1 | 80% |
| CCN1CCN(c2cc(C)c3cc(NC(=O)c4cc(OC)c(OC)c(OC)c4)ccc3n2)CC1 | 73% |
| CCN(CCCNC(=O)c1nn(-c2ccc(C)cc2)c(=O)c2c1c1ccccc1n2C)c1ccccc1 | 82% |
| O=C(Nc1cccc(C(F)(F)F)c1)Nc1ccc2snnc2c1 | 29% (active) |
| CCN1CCN(C(c2ccc(OC)cc2)c2c(O)cc(C)n(Cc3ccco3)c2=O)CC1 (stereo not drawn) | 71% |
| N#Cc1cccc(NC(=O)C2CCN(c3cnccn3)CC2)c1 | 105% |
| CCOCCCn1c(SCC(=O)Nc2ccc(C)cc2)nc2ccccc2c1=O | 83% |
| Cc1cccc(NC(=O)c2cc3c(=O)n(Cc4cccnc4)ccc3nc2C)c1 | -3% (active) |

| SMILES | survival |
| --- | --- |
| CC1=C(C(=O)OCc2ccc(C)cc2)C(c2ccccc2F)CC(=O)N1 (stereo not drawn) | 115% |
| COc1ccc(CCNC(=O)CCSCc2ccccc2Cl)cc1OC | 88% |
| CC(=O)N1CCC2(CC1)OC(=O)C(C)=C2C(=O)NCc1ccccc1Cl | 70% |
| CCOC(=O)c1ccc(NC(=O)CN2C(=O)c3cccnc3Sc3ccccc32)cc1 | 66% |
| Cc1ccc(CN2C(=O)C(=O)c3cc(Br)cc(C)c32)cc1 | 40% |
| CCC(=O)C1=C(c2ccc(C)cc2)N(C(=O)CC)n2c(nnc2C2CCCCC2)S1 | 76% |
| O=c1c2cc3c(nc2ncn1Cc1ccc(Cl)cc1)CCCC3 | 76% |
| Cc1cc(C(=O)N2CCN(c3ccccc3)CC2)c2c(C)nn(-c3cccc(F)c3)c2n1 | 63% |
| Clc1ccc2[nH]c3nc4ccccc4nc3c2c1 | 104% |
| CCOC(=O)c1cnc2ccc(C)cc2c1NCCc1ccc(OC)c(OC)c1 | 117% |
| COc1cc(-c2nc(-c3cccc(Cl)c3)c(-c3ccccc3)[nH]2)cc(OC)c1OC | 143% |
| CCOC(=O)C(Cc1c[nH]c2ccccc12)NC(=O)COc1ccc(CC)cc1 (stereo not drawn) | 32% |
| Cn1cc(S(=O)(=O)c2cccc(Cl)c2)c(=O)c2cc(F)c(N3CCN(c4ccc(F)cc4)CC3)cc21 | 81% |
| Cc1onc(-c2ccccc2Cl)c1C(=O)Oc1ccc(Br)cc1 | 4% (active) |
| Cc1ccc(Cl)cc1N1CCN(C(c2ccc(F)cc2)c2nnc(-c3ccccc3)o2)CC1 (stereo not drawn) | 50% |
| CCOC(=O)c1cnc2c(ccc3ccccc32)c1Nc1ccc(C(C)=O)cc1 | 0% (active) |
| COCCn1c(CNC(=O)c2ccccc2C)nc2cccnc21 | 69% |
| COc1cc(C(=O)N(CCCN(C)C)c2nc3c(OC)cccc3s2)cc(OC)c1OC | 124% |
| CCn1nc(-c2ccccc2)c(-c2ccccc2)c(C(=O)Nc2ccc(NC(C)=O)cc2)c1=O | 88% |
| COc1ccc(OC)c(NC(=O)C2=C(C)C(=O)OC23CCN(C(C)C)CC3)c1 | 0% (active) |

| SMILES | survival |
| --- | --- |
| COc1ccc(CCNC(c2ccc(F)cc2)c2nnc(-c3ccccc3Cl)o2)cc1OC (stereo not drawn) | 49% |
| COc1ccc(CNC(=O)C2CCN(C(=O)N3CCOc4ccc(C)cc43)CC2)cc1 | 80% |
| Cc1ccc(-n2nc(C)c3c(C(=O)Nc4ccc(Br)c(C)c4)cc(C)nc32)cc1 | 78% |
| CONc1nc(NC(C)(C)C)nc(OCC#N)n1 | 102% |
| CCOC(=O)c1ccc(Nc2nc(C)cc(C)n2)cc1 | 87% |
| Cc1nn2c(C)c(C(=O)NCC(C)c3ccccc3)cnc2c1-c1ccccc1 (stereo not drawn) | 75% |
| CCN(C(=O)CSc1nnc(-c2ccc(Cl)cc2)o1)c1ccccc1 | 66% |
| COc1cc(NC(=O)C2CCN(S(=O)(=O)c3c(C)noc3/C=C/c3ccccc3F)CC2)cc(OC)c1OC | 64% |
| O=C(Nc1cccc(Cl)c1)c1c(NC(=O)C(F)(F)F)sc2c1CCCC2 | -2% (active) |
| Cc1oc(-c2ccc(Cl)cc2)nc1CN1CCCC(C(=O)NCCc2ccccc2)C1 (stereo not drawn) | 29% |
| Oc1ccccc1-c1nc(-c2cccs2)c(-c2cccs2)[nH]1 | -11% (active) |
| N#Cc1ccc(CSc2nnc(-c3ccc(Br)cc3)o2)cc1 | 74% |
| CC1CCCCN1CC(=O)N1CCN(C(=O)CN2CCCCC2C)CC1 (stereo not drawn) | 106% |
| CCOc1ccc2c(c1)c(=O)c(C(=O)c1ccc3c(c1)OCO3)cn2Cc1cccc(F)c1 | 91% |
| CCC(C)S(=O)(=O)c1oc(-c2ccc(F)cc2)nc1S(=O)(=O)c1ccc(F)cc1 (stereo not drawn) | 49% |
| COc1ccc(NC(=O)CSc2nc(-c3ccc(OC)cc3)[nH]c2-c2ccc(OC)cc2)cc1 | 76% |
| CCN(CC)CCNC(=O)c1ccc(-n2c(-c3ccccc3)cc3c2CCCC3)cc1 | 2% (active) |
| Cc1cccc(-c2noc(CN(C(=O)COc3ccc(Br)cc3C)C(C)C)n2)c1 | 30% |
